# Experimental data from ChEMBL document CHEMBL4513216, “Probing the Open Global Health Chemical Diversity Library for Multistage-Active Starting Points for Next-Generation Antimalarials” (ACS Infect Dis, 2020).
# Hit rate of the full screen: of about 69,000 compounds, about 8,600 (12%) showed an effect of 50% or more. The sample as a whole holds a higher share of strong results than the screen did.
# Tested on: Plasmodium berghei
# Test: Screen against P. berghei liver stage (PbLuc), transformed with Luciferase, at 10uM
# Assay type: functional, HepG2
# Settings: tested at 10 uM
row,Structure (SMILES),INHIBITION
1,N#CCCN(C(=O)CN1CCCC1C1CCCCC1)c1ccccc1 (stereo not given),5.14%
2,CCn1ccnc1CN(C)c1cc(N(C)C)ncn1,57.3%
3,CN(Cc1ccco1)Cc1ccccc1CNC(=O)c1csnn1,46.4%
4,CS(=O)(=O)NCCC(=O)N1CCN(S(=O)(=O)c2ccc(Br)cc2)CC1,11.8%
5,CN1C(=O)C(C)(C)COc2cc(NS(=O)(=O)c3ccccc3F)ccc21,22.3%
6,CCOC1Sc2nnc(C)n2N=C1c1ccc(Cl)cc1 (stereo not given),31.8%
7,Cc1cccc(-n2cc3nc(N4CCC(C)CC4)[nH]cc-3c2=O)c1,23.4%
8,COCC1CC2(CCN(Cc3cnn(C)c3)CC2)CN1C(C)C (stereo not given),37.5%
9,O=C(COCc1ccccc1Cl)N1CCCC(n2ccnc2)C1 (stereo not given),17.5%
10,NC(=O)CCn1cc(CNCCCc2ccccc2O)c2ccccc21,88.5%
11,Cc1nc(CCCNC(=O)c2cc(F)ccc2O)n[nH]1,46.6%
12,CCN1CCN(C(=O)Cn2ncc3c2c(C)nn3C(C)C)CC1,15.9%
13,Fc1cccc(-n2ccc(CN3CCCC3Cn3cccn3)n2)c1 (stereo not given),-31.8%
14,O=C(NCC1Cn2nnc(-c3ccncc3)c2CO1)c1ccc[nH]1 (stereo not given),31.4%
15,CS(=O)(=O)N1C[C@@H](Oc2ccccn2)[C@H]2OCCC[C@H]21,29%
16,O=C(C1CC1)N1C[C@H]2CCCN(S(=O)(=O)c3cccc(F)c3)[C@H]2C1,26.97%
17,COc1ccc(CC(=O)Nc2cccnc2N2CCCC2)cc1OC,4.71%
18,Fc1ccc(CN2CCCN(Cc3cscn3)CC2)cc1,-12.5%
19,COCc1nc(C(=O)OCC2CCN(c3ccccc3)C2)cs1 (stereo not given),18.3%
20,CCOc1cccc(CSC(C)c2nc(C)no2)n1 (stereo not given),-10.8%
21,CCn1ccnc1CN1CCC(N(Cc2ncc(C)o2)C(C)=O)C1 (stereo not given),48.2%
22,CCCn1nc(C)c(CN(CCN(C)C)Cc2ccccn2)c1C,13.7%
23,CS(=O)(=O)N1CCC2(CC1)CC(NCC1CC1)c1ccccc12 (stereo not given),59.3%
24,CN(Cc1ccncc1)Cc1nccn1Cc1ccccc1,-46.4%
25,Cc1cc(C(=O)N2CCCC(C(=O)c3cccs3)C2)c(=O)[nH]c1C (stereo not given),33.3%
26,c1ccc(CN2CCCC(Cn3cncn3)C2)nc1 (stereo not given),24%
27,N#CCCN(CC(F)(F)F)C(=O)c1cc(-n2cccn2)ccn1,-13.7%

row,Structure (SMILES),INHIBITION
1,CCc1ccc2c(c1)C(CCNC(=O)c1sccc1C)C(=O)N2 (stereo not given),61.9%
2,COCC(C)NC(=O)c1sccc1-n1cnnn1 (stereo not given),36.5%
3,CCN1CC(=O)c2sc(NC(C)C)nc2C1,23.4%
4,c1cncc(CN2CCCC3(COCCN(c4cnccn4)C3)C2)c1 (stereo not given),12.7%
5,c1ccc(COC[C@@H]2CCC[C@@]23CNCCO3)nc1,72%
6,c1cc(CNc2cnc(C3CCCN3)cn2)ccn1 (stereo not given),3.03%
7,CC(=O)NCc1ccc(C(=O)N2CCCC2c2cnn(C)c2)s1 (stereo not given),-25.9%
8,Cc1nnc([C@@H]2C[C@H]3CN(C(=O)c4c(C)noc4C)C[C@H]3O2)[nH]1,12.7%
9,COCCN1CCC(CNC(=O)C2(c3ccc(Br)cc3)CCCC2)C1 (stereo not given),52.5%
10,CCCNC(=O)Nc1ncc(-c2cccnc2)s1,15.5%
11,O=C(Cc1cccnc1)NC1CCCN(CCCc2ccccc2)C1 (stereo not given),8.99%
12,CC(C)c1nccc(-c2nccn2CCN(C)S(C)(=O)=O)n1,-21.9%
13,COCCC(=O)Nc1cc(CC(C)(C)C)n[nH]1,-28.6%
14,N#Cc1ccsc1C(=O)N1CCCN(Cc2cscn2)CC1,-14%
15,CCNc1ncc(C(=O)N2CCOC(CCCc3ccccc3)C2)cn1 (stereo not given),42.1%
16,COc1cc(-c2n[nH]c(CN)n2)cc(OC)c1OC,-9.21%
17,CCc1nnc(C(C)N(C)Cc2c(C)nn(-c3ccccc3)c2C)o1 (stereo not given),-77.1%
18,Cc1ccc(CC(=O)N2CCC(Nc3ccc(C)nn3)CC2)cn1,1.78%
19,Cn1cc(NC(=O)CNC(=O)N2CCN(c3ccc(Cl)cc3)CC2)cn1,28.5%
20,CC(NC(=O)N(C)C1CC1)c1ccc(Oc2cccnc2)c(F)c1 (stereo not given),37.4%
21,CCn1cnnc1CNC(=O)N1CCCC1,-3.2%
22,Cc1cnn(CC2CCCN2Cc2cn3ccsc3n2)c1 (stereo not given),37.9%
23,Cn1cc(-c2ncc(C(=O)NCCCn3ccccc3=O)s2)cn1,44.9%
24,Cc1ccc(CN2CCC(O)(Cn3ccc4ncccc43)CC2)o1,28%
25,CC1(C)[C@H](Cc2cc(CO)on2)C[C@@H]1NCc1ccc(CO)o1,58.5%
26,O=S(=O)(N1CCOCC1)N1CCc2sccc2C1,76.8%
27,COc1cc(Cl)ccc1C(=O)NCC(=O)Nc1nccs1,-176%

row,Structure (SMILES),INHIBITION
1,COCCOc1cccc(CNCc2ccc(-n3cncn3)nc2)c1,-9.8%
2,CN1CC[C@H]2CN(C(=O)COCc3nc4cc(F)ccc4[nH]3)C[C@H]21,47.3%
3,Cc1noc(C)c1CN1CC[C@H]2C[C@H](c3ccncn3)O[C@@H]2C1,34.6%
4,COc1ccc(OC)c(CCNC(=O)CCC2CCCO2)c1 (stereo not given),38.3%
5,O=C(C1=CCCC1)N1CCO[C@H]2[C@@H](Oc3ccccn3)CC[C@@H]21,30.1%
6,Cc1cc(C(=O)NCCN2CCC(C)CC2)nn1C(C)(C)C,36.8%
7,CC(C)OCCC(=O)NCC(O)c1c(Cl)cccc1Cl (stereo not given),17.8%
8,O=C(NC1CCN(c2ccccc2OC(F)F)C1)c1c[nH]nn1 (stereo not given),-39.7%
9,Cc1cccnc1NC(=O)N(CCO)Cc1ccsc1,-6.75%
10,Cc1ccc(S(=O)(=O)N2CSCC2C(=O)NCC(F)(F)F)cc1C (stereo not given),-27.9%
11,CCOC(=O)c1sc2ccsc2c1CN,0.938%
12,CCC(=O)Nc1nnc(CCOc2ccccc2)s1,-17.2%
13,Cc1n[nH]c(C)c1CCC(=O)NCC1(O)CCN(c2ccccn2)C1 (stereo not given),3.48%
14,Cc1cc(-c2ccc(=O)n(C3CCN(C(=O)C4CCC4)CC3)n2)c(C)o1,-30.9%
15,O=C(Cn1ncc2c(c1=O)CCCC2)Nc1cccc2[nH]ccc12,30.2%
16,Cc1nc(C2CCCN2C(=O)CCn2cncn2)no1 (stereo not given),-85%
17,Cn1ccnc1CN1CCCC(CO)(CCc2ccccc2)C1 (stereo not given),16.6%
18,CN(C)CC(=O)N1Cc2nnn(C)c2C(COCc2ccccn2)C1 (stereo not given),-27.9%
19,O=C(CC1NC(N2CCc3ccccc3C2)=NC1=O)Nc1ccccc1 (stereo not given),19.3%
20,CC(NCc1ccccc1Br)c1ccc2[nH]c(=O)[nH]c2c1 (stereo not given),51.6%
21,Cc1ccc(CN(CCN(C)C)Cc2c(C)nc3sccn23)o1,27.675%
22,Cc1ccc(CN2CCC3(CC(=O)N(c4cccc(F)c4)C3)C2)o1 (stereo not given),12%
23,Cn1nnnc1SCCC(=O)NCC1Cc2ccccc2O1 (stereo not given),-0.554%
24,O=C(O)CC(NC(=O)c1ccccc1OC(F)F)c1cccs1 (stereo not given),68.8%
25,Cc1ccccc1OCC1CCCN(c2cc(N)nc(N)n2)C1 (stereo not given),73.8%
26,CN(C)CC(=O)N1CCC2(CC(=O)N(c3cccc(C#N)c3)C2)C1 (stereo not given),53.5%
27,C[C@@H]1CN(C(=O)c2nc3sccn3c2-c2ncc[nH]2)C[C@H](C)O1,11.3%

row,Structure (SMILES),INHIBITION
1,CN(C)c1ccc(CNc2cncc(-n3cccn3)n2)cc1,49.6%
2,CS(=O)(=O)N1CCN(c2ccc3ccc(C(=O)NC4CC4)cn23)CC1,22.3%
3,OCCNc1cc(N2CCN(Cc3ccccc3)C(CCO)C2)ncn1 (stereo not given),-11.8%
4,Cc1ccccc1COCCOCn1c(C)cc(=O)[nH]c1=O,51.3%
5,O=C(Cc1ccc2c(c1)OCCCO2)Nc1nnn[nH]1,-5.38%
6,c1coc(CN2CCCn3c(nnc3Cn3cccn3)C2)c1,4.68%
7,CCn1nccc1CNC(=O)NC1CCCCC1,26.8%
8,CCN1CCN(C(=O)c2cc(-c3cccs3)cs2)CC1,-15.5%
9,CCNc1ccnc(N2Cc3cnn(Cc4ccc(F)cc4)c3C2)n1,78.4%
10,CC(=O)c1cccc(OCCCC(=O)N(C)Cc2ccccn2)c1,3.47%
11,CCCn1ncc(C2CC(=O)NCc3nc4sc(C)cn4c32)c1C (stereo not given),44.7%
12,CC(=O)NCc1cccc(-n2ccnc2-c2cccc(C(=O)O)c2)c1,62.1%
13,O=C(NCc1ccco1)[C@H]1C[C@H]2OCC[C@H]2N(C(=O)c2ccncc2)C1,-15.5%
14,CCn1ncc2c1C(COC)CN(Cc1cnn(C)c1)C2 (stereo not given),68.8%
15,O=C(C1CC1)N1CCOC2(CCNCC2)C1,36.7%
16,COC(=O)c1cccc2nc([C@H]3CCN(Cc4ccccc4F)C3)oc12,-61.5%
17,Cc1ccc(CN2CCCn3nnc(COCCN(C)C)c3C2)s1,54.8%
18,CSCC(C)(O)CNc1cccc(F)c1C#N (stereo not given),56.5%
19,Cc1ccccc1OCCCC(=O)NCC1CN(C)CCO1 (stereo not given),22.265%
20,Cn1nc(C2CCCN(Cc3cc(F)ccc3F)C2)c2nccnc21 (stereo not given),40%
21,CNC(=O)c1cc(S(=O)(=O)C(C)C)cs1,24.1%
22,CCNS(=O)(=O)c1ccc(C)c(C(=O)N(C)Cc2ccccc2C)c1,67.3%
23,Cc1nc(NC(=O)CN2CCOC(Cn3cccn3)C2)sc1C (stereo not given),60.4%
24,CCc1cnc(CN(C)C(=O)NC2CCN(c3ccccc3)C2)s1 (stereo not given),-53.7%
